# Screening data deposited in PubChem BioAssay by National Center for Advancing Translational Sciences (NCATS).
# Shiga toxin inh = Shiga toxin inhibition; Vero cells, Shiga toxin protein synthesis inhibition reporter; inhibition, % at 38.7 µM; AID 2315; actives 9.2% (n = 290,000); in the data active = inhibition mostly above about 28%, no sharp cut-off; inactive = mostly below about 43%
# Pf growth 48h = P. falciparum growth inhibition at 48 hours (one generation) | P. falciparum luciferase growth in erythrocytes, 48 h | Potency, µM (top dose mostly 28.7 µM), actives largely listed as inhibitors | actives 5.9% (n = 310,000) | AID 504832
#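 Luciferase-expressing P. falciparum in infected erythrocytes (2% hematocrit, 0.1% parasitemia final) in RPMI 1640/0.5% Albumax were exposed to compound for 48 hours at 37 C, 5% CO2; growth read as luminescence.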
# Pf growth 96h = P. falciparum growth inhibition at 96 hour, primary screen for plastid delayed-death inhibitors; P. falciparum luciferase reporter growth, 96 h; Potency, µM (doses to about 28.7 µM), most hits filed as inhibitors; actives 6.9% (n = 320,000); AID 504834
#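 Two parasite generations (96 h, 37 C, 5% CO2) of compound exposure in infected erythrocytes (0.05% parasitemia, 2% hematocrit). Luciferase-reporter P. falciparum; decreased luminescence indicates inhibited growth, aimed at apicoplast-acting delayed death.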
# HCMV inh = inhibitors of human cytomegalovirus. HFF cells, HCMV-luciferase reporter, 72 h; active compounds read low. activity change, negative = inhibition, % at 57.5 µM. actives 4.5% (n = 410,000); in the data active = activity change below about -60%; inconclusive = no clear call, values can overlap the other calls; inactive = above about -39%
#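 Screen run at 2 compound doses on HFFs infected with reporter HCMV, MOI 1 PFU/cell. Luciferase activity from cell lysates at 72 h post infection gave inhibition relative to buffer-only and Salinomycin wells.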
# HCV inh = inhibitors of hepatitis C virus infection; Huh7.5.1 HCVcc-Cre infection, luciferase reporter, 44 h; Potency, µM (titrated, usually from 41.8 µM), usual class: inhibitors; actives 3.4% (n = 340,000); AID 651820
#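 Antiviral activity was scored by luciferase reporter output from cells infected with HCVcc-Cre (~0.5 moi) in presence of compound, 44 h infection period, cells seeded 1,000/well 4 h prior.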
# Cycloheximide cs = counter-screen for Shiga toxin inhibitors: cycloheximide protein synthesis inhibition. cell reporter, cycloheximide protein synthesis inhibition counterscreen. max response, %. actives 12% (n = 300,000). AID 2314; in the data active = max response mostly above about 13%, no sharp cut-off; inactive = mostly below about 14%; also: read at 38.3 µM for the half of the compounds with a filed dose
# A number is an active result; . = inactive; ? = inconclusive; / = no result shown; [ ] = dose if it differs, or a comment. An excerpt weighted towards active compounds, which were near 21% of everything screened. Unless noted, calls follow the shape of the dose curve; as a rule, active = well fitted inhibition curve with a large enough effect; inconclusive = small, poorly fitted or top-dose-only effect, or another doubt; inactive = no such curve, though single readings can be large or run the other way.
SMILES,Shiga toxin inh,Pf growth 48h,Pf growth 96h,HCMV inh,HCV inh,Cycloheximide cs
CCCC(=O)N1CCc2cc(OC)c(OC)cc2C1COc1ccc2c(C)cc(=O)oc2c1 (stereo unspecified),/,/,/,.,/,/
CCOC(=O)c1sc(NC(=O)C2CC(=O)N(c3ccc(OC)cc3)C2)nc1C (stereo unspecified),.,.,.,.,.,.
COc1ccc(OC)c(NC(=O)c2cc3ccccc3o2)c1,.,.,.,.,?,27
NC(=O)c1cccc(CS(=O)(=O)c2ccc(Cl)cc2)c1,.,.,.,.,.,.
COCCn1nnnc1C(C(C)C)N(Cc1cccnc1)Cc1cc2cc(OC)ccc2[nH]c1=O (stereo unspecified),.,?,.,.,.,.
CCCCN(C(=O)c1ccco1)c1nnc(-c2cc(OC)c(OC)c(OC)c2)s1,.,1.9µM,/,.,?,.
CCOc1ccc(-n2c(-c3ccc(Br)cc3)c[n+]3c2CCCCC3)cc1,.,5.2µM,?,-99,.,.
Cc1ccc2nc(-c3ccc(O)cc3)oc2c1,.,.,?,.,.,19
C#CCOCCOCCOCCNc1nc(N2CCN(C(=O)Cn3cc(CCCCN)nn3)CC2)nc(N2CCN(C(=O)Cn3cc(CCCN=C(N)N)nn3)CC2)n1,/,?,0.828µM,.,.,/
O=C(Nc1cccc([N+](=O)[O-])c1)c1ccc2nsnc2c1,.,.,13µM,.,?,.
CC(=O)Nc1sc(C)c(C)c1C(=O)OCCOc1ccccc1,113,.,.,.,?,48
CCN(CC(=O)Nc1ccccc1OC)C(=O)c1ccc2[nH]c3c(c2c1)CC(C)CC3 (stereo unspecified),/,?,?,.,10µM,/
COc1ccc(-c2cc3ccc(O)c(CN4CCCC4)c3oc2=O)cc1,/,/,/,.,/,/
COC(=O)NNC(=O)CCCOc1ccc(Cl)cc1Cl,.,.,.,.,.,.
O=C(NCCCCc1ccccc1)C1CCCC1,/,.,?,.,.,.
COc1ccc(-c2noc(-c3ccc(NC4CCCC4)c([N+](=O)[O-])c3)n2)cc1,/,/,/,.,/,/
CC1CCc2c(sc(NC(=O)c3nc4ncccn4n3)c2C#N)C1 (stereo unspecified),.,.,.,.,.,.
O=c1[nH]c2ccccc2c(O)c1-c1ccccc1[N+](=O)[O-],.,.,.,.,.,.
Cc1ccc(SCC(=O)c2ccc(CC(=O)O)s2)cc1,.,.,.,.,.,19.5
CC1CCCCN1Cc1ccc(N)cc1 (stereo unspecified),.,.,0.104µM,.,.,.
CCC(=O)N(CC)c1nc(-c2ccc(OC)cc2)cs1,84,.,.,.,.,61
CC(C)=CC(=O)OCC(=O)Nc1ccc(Cl)cc1,41,.,.,.,.,24
O=C(Nc1ccccc1)c1ccc(Nc2c([N+](=O)[O-])cc([N+](=O)[O-])c3ccccc23)cc1,.,?,.,-74,?,.
NC(=O)CS(=O)C(c1ccccc1)c1ccccc1 (stereo unspecified),.,.,6.01µM,/,/,.
CCCC1c2ccc(C)n2CCN1C(=O)Nc1ccccc1Cl (stereo unspecified),74,?,2.6µM,.,.,26
SMILES,Shiga toxin inh,Pf growth 48h,Pf growth 96h,HCMV inh,HCV inh,Cycloheximide cs
C/C(=N\NC(=O)c1ccc(O)cc1)c1ccc2c(c1)OCCO2,/,.,?,.,.,/
CN(C)c1ccc(NC(=O)CN2CCN(CC(=O)Nc3ccc(Br)cc3)CC2)cc1,/,/,/,.,/,/
COC(=O)C1=C(CS(=O)(=O)c2cc(Cl)ccc2OC)NC(=O)NC1c1ccccc1 (stereo unspecified),/,/,/,.,/,/
CCCCCCC(C)n1[nH]c(=O)c2c(C)cc(=O)[nH]c21 (stereo unspecified),.,.,.,-70,.,.
COc1ccc(NC(=O)c2cc(-c3cc(C)c(C)cc3O)n[nH]2)c(OC)c1,.,.[0.00184 µM],?,.,.,.
Cc1ccc(Cn2c(=O)n(Cc3ccco3)c(=O)c3sc4ccccc4c32)cc1,/,/,/,.,/,/
COCCNC(=O)CN(C(=O)Cn1nnc2ccccc21)c1cccc(C)c1C,.,.,?,.,.,.
O=C(CCl)Nc1ccccc1Sc1ccccc1,.,/,9.28µM,.,.,.
Cn1ccc(C(=O)NC(=S)Nc2ccc([N+](=O)[O-])cc2O)n1,.,.,.,.,.,28
